These compounds were tested on RET. Details: concentration: 1 μM, replicates: in singlicate; n = 1.
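Further: KINOMEscan kinase panel screen.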

Row | SMILES | %Inh [%]
1 | COC(=O)Nc1nc2cc(Oc3ccc(NC(=O)Nc4cc(C(F)(F)F)ccc4F)cn3)ccc2[nH]1.Cl.Cl [GW681170] | 99.9
2 | Fc1ccc(-c2ncn(C3CCNCC3)c2-c2ccnc(Oc3ccc(-c4ccccc4)cc3)n2)cc1 [SB-245391] | 3
3 | Cc1ccc(C)c(NC(=O)NC2CCN(c3ccnc(Nc4ccc(F)cc4)n3)C2)c1 (stereo not shown) [GSK1379720] | 0
4 | CSc1cccc2c(-c3ccncn3)c(-c3ccc(F)cc3)nn12 [GW514786] | 29
5 | Oc1cc(Nc2ccnc3cc(I)ccc23)ccc1F [GW552771] | 85
6 | Cc1ccc(S(=O)(=O)Nc2ccc(Nc3nccc(Nc4cccc5[nH]ncc45)n3)cc2)cc1 [GSK581271] | 8
7 | COc1cccc(-c2ccc3c(NC(=O)C4CC4)n[nH]c3n2)c1 [SB-710903] | 6
8 | O=C(Nc1cccc(-c2nn3ccccc3c2-c2ccnc(Nc3cccc(C(F)(F)F)c3)n2)c1)c1c(F)cccc1F [GSK292658] | 73
9 | Cl.Cl.NCC(NCc1ccc(-c2ccnc3[nH]ccc23)s1)c1ccccc1 (stereo not shown) [GSK1321565] | 49
10 | CCn1c(-c2nonc2N)nc2c(C#CC(C)(C)O)nc(OC[C@H](N)c3ccccc3)cc21 [GSK943949] | 10
11 | COCCOCCOc1cc2ncc3c4ccc(C#N)cc4[nH]c3c2cc1OC | 45
12 | Clc1ccc(-c2nn3ncccc3c2-c2ccnc(Nc3ccc4c(c3)OCCO4)n2)cc1 [GW829116] | 24
13 | COc1cccc(NC(=O)NC2CCN(c3ccnc(Nc4cc(OC)c(OC)c(OC)c4)n3)C2)c1 (stereo not shown) [GSK1379763] | 16

From PMC5540273 (PLoS ONE, 2017)
